# Experiments:
# Conditions in all cases: concentration: 1 μM, replicates: in singlicate; n = 1
# [1] = test system: FYN
# [2] = test system: GAK
# [3] = test system: T1, GCN2(Kin.Dom.2,S808G)
# T1 construct: gene EIF2AK4
# [4] = test system: GRK1
# [5] = test system: T2, GRK2
# T2 construct: gene ADRBK1
# [6] = test system: T3, GRK3
# T3 construct: gene ADRBK2
# [7] = test system: GRK4
# [8] = test system: GRK7
# [9] = test system: GSK3A
# [10] = test system: GSK3B
# [11] = test system: T4, HASPIN
# T4 construct: gene GSG2
# [12] = test system: HCK
# [13] = test system: HIPK1
# [14] = test system: HIPK2
# [15] = test system: HIPK3
# [16] = test system: HIPK4
# [17] = test system: HPK1
# [18] = test system: HUNK
# [19] = test system: ICK
# [20] = test system: IGF1R
# 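Further: KINOMEscan kinase panel screen.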
Structure (SMILES),%Inh [1] [%],%Inh [2] [%],%Inh [3] [%],%Inh [4] [%],%Inh [5] [%],%Inh [6] [%],%Inh [7] [%],%Inh [8] [%],%Inh [9] [%],%Inh [10] [%],%Inh [11] [%],%Inh [12] [%],%Inh [13] [%],%Inh [14] [%],%Inh [15] [%],%Inh [16] [%],%Inh [17] [%],%Inh [18] [%],%Inh [19] [%],%Inh [20] [%]
CN(C)CCOc1ccc(-c2cc(-c3ccc(Cl)c(O)c3)c(-c3ccncc3)[nH]2)cc1.Cl.Cl [SB-684387],78,42,0,43,0,21,0,17,41,10,18,51,2,0,1,4,39,0,0,0
COC(=O)Nc1nc2ccc(Oc3ccc(CC(=O)Nc4cc(C(F)(F)F)ccc4F)cc3)cc2[nH]1 [GW680903],37,0,2,0,0,66,0,0,5,0,0,0,0,0,0,0,60,15,0,0
COc1cc(Nc2nccc(N3CCC(NC(=O)Nc4ccc5c(c4)OCO5)C3)n2)cc(OC)c1OC (stereo not shown) [GSK1379766],36,21,0,0,0,8,0,0,0,2,0,0,0,0,16,0,78,0,26,0
CN(c1ccc(NC(=O)N2CCN(CCCN3CCOCC3)CC2)cc1)c1ccnc(Nc2ccc(CS(C)(=O)=O)cc2)n1.Cl [GW830899],18,59,0,0,0,0,43,0,0,0,0,12,45,0,0,20,47,0,95.9,1
COC(=O)Nc1nc2ccc(Oc3ccc(NC(=O)Nc4cc(C(F)(F)F)ccc4F)cc3)cc2[nH]1.Cl [GW654607],54,0,6,0,0,0,11,0,4,9,12,51,8,0,10,92,57,8,11,2
CNc1nccc(-c2ccc3c(N)n[nH]c3c2)n1 [GSK2206003],17,69,0,0,15,23,46,14,14,0,93,0,34,0,37,42,55,0,0,22
Cc1nn2c(=O)cc(N3CCO[C@H](C)C3)nc2n1Cc1cccc(Cl)c1Cl [GSK2373693],7,8,0,11,0,17,3,0,0,69,3,22,10,30,78,0,25,0,15,10
Cl.O=C(Nc1ccc(Oc2ccc3[nH]c(NC(=O)c4ccco4)nc3c2)cc1)Nc1cc(C(F)(F)F)ccc1F [GW683134],42,0,10,0,0,11,100,0,0,9,0,58,0,0,11,88,40,0,0,17
CC(=O)Nc1cn2nc(Oc3cccc(NC(=O)c4cccc(C(F)(F)F)c4)c3)ccc2n1,96.7,0,37,0,0,0,1,0,20,0,0,98.2,35,0,0,19,59,43,0,8
CCOc1nccc(-c2c(-c3ccc(F)cc3)ncn2C2CCNCC2)n1 [SB-249175],6,8,40,11,3,0,15,14,0,49,0,0,59,44,44,6,12,0,65,0
O=C(O)C(F)(F)F.O=c1[nH]ccc2nc(N[C@@H]3CCNC3)nc(Nc3ccc4c(c3)S(=O)(=O)CC4)c12 [GSK2181306],43,76,97.3,95.2,49,60,88,65,97.8,92.1,90,59,75,84,93.3,56,96.7,0,68,19
